This is a sample that favours compounds with a hit; in the whole collection about 14% have one here.
FBPA Giardia inh: inhibitors of Giardia lamblia fructose-1,6-bisphosphate aldolase. purified Giardia FBPA. AID 2451. hit rate 0.71% among 290,000. A8B2U2. Potency, µM (top dose mostly 59.6 µM), inactives show top-dose activity, negative = inhibition, most hits filed as inhibitors; note: potency is the fitted concentration of half-maximal effect; nearly all actives have a fitted effect of over 55% in size
Target sequence (A8B2U2 whole entry, looked up): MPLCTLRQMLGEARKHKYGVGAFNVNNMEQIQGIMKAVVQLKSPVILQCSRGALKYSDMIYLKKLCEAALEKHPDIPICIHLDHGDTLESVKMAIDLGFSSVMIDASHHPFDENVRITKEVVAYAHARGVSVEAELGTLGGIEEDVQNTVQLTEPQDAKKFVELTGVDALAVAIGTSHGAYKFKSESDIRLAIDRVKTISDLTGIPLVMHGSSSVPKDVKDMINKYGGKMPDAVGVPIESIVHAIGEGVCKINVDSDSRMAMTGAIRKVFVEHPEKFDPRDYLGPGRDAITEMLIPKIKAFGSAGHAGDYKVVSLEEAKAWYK
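40 nM FBPA preincubated 10 min at RT with compound (up to 57.5 uM final), then substrate plus GAPDH/TPI/NAD/arsenate coupling and diaphorase/resazurin added. Fluorescence read after 20 min at RT, 525/598 nm.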
HCMV antiviral: human cytomegalovirus inhibition | HFF cells, HCMV-luciferase reporter, 72 h; active compounds read low | activity change, negative = inhibition, % at 57.5 µM | hit rate 4.5% among 410,000 | AID 1259415; in the data active = activity change below about -60%; inconclusive = no clear call, values can overlap the other calls; inactive = above about -39%
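Two compound doses tested in HFFs infected with HCMV-luciferase, MOI 1 PFU/cell, 72 h at 37C. Lysate luminescence read with OneGlo; data normalized against buffer-only and 10uM Salinomycin inhibitor controls.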
Pf growth 48h: inhibits P. falciparum growth in the first generation, 48 h | hit rate 5.9% among 310,000 | AID 504832 | P. falciparum luciferase growth in erythrocytes, 48 h | Potency, µM (highest dose often 28.7 µM), for inactives: top-dose activity change, negative = inhibition, hits mostly inhibitors; note: potency is the fitted concentration of half-maximal effect
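First compound was added to culture medium, then infected red cells at 0.1% parasitemia and 2% hematocrit (final). After incubation at 37 C under 5% CO2, luciferase detection reagent was dispensed and light output recorded.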
Sm TGR block: blocks Schistosoma mansoni thioredoxin glutathione reductase. Q962Y6. purified TGR, DTNB reduction, TNB absorbance 405 nm. Potency, µM (doses to about 114 µM), inactives show top-dose activity change, negative = inhibition, usual class: inhibitors. hit rate 3% among 360,000. AID 485364; note: potency is the fitted concentration of half-maximal effect; nearly all actives have a fitted effect of over 60% in size
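TGR 20 nM + NADPH 100 uM (dispensed conc.), cpd preinc 15 min RT; start with NADPH (500 uM addition) then DTNB (15 mM addition). Kinetic TNB absorbance, 405 nm filter. Four-parameter Hill fit across titration.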
Pf growth 96h: P. falciparum growth inhibition at 96 hour, primary screen for plastid delayed-death inhibitors. P. falciparum luciferase reporter growth, 96 h. Potency, µM (top dose mostly 28.7 µM), for inactives: at the highest dose activity change, negative = inhibition, actives largely listed as inhibitors. hit rate 6.9% among 320,000. AID 504834; note: potency is the fitted concentration of half-maximal effect
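Erythrocytes infected with luciferase-expressing P. falciparum were dispensed at 2% hematocrit and 0.05% parasitemia (final), then incubated with compounds 96 hours at 37 C in 5% CO2. Luminescence after detection reagent addition reported growth.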
* = called active by the depositor; ? = inconclusive; / = no result shown; [ ] = remark or other dose. Unless noted, calls come from the whole dose curve; as a rule, active = well fitted curve in the direction sought with a large enough effect; inconclusive = small, poorly fitted or top-dose-only effect, or another doubt; inactive = no such curve, though single readings can be large; an effect the other way counts as inactive or inconclusive. % is set by controls: 0 for no effect and ±100 for the full control effect.

SMILES	FBPA Giardia inh	HCMV antiviral	Pf growth 48h	Sm TGR block	Pf growth 96h
Cn1nnnc1Sc1ncnc2scc(-c3cccc(S(C)(=O)=O)c3)c12	/	-5.1	10.4µM*	?	?
COc1ccc(-c2csc(NC(=O)C3CC(=O)N(Cc4ccco4)C3)n2)cc1 (centres undefined)	-4.8%	-5.3	?	35.5µM*	?
Cc1ccccc1N1CC(C(=O)Nc2nnc(SCc3ccccn3)s2)CC1=O (centres undefined)	-17.3%	6.8	13.1µM*	2.5%	7.38µM*
CC1CCN(C2=C(NS(=O)(=O)c3ccc(Br)cc3)C(=O)c3ccccc3C2=O)CC1	-30.0%	0.0	?	-14.0%	?
O=C(CN1CCCCC1)NNC(=O)c1cccc(Br)c1	1.5%	-1.1	27.9%	8.0%	9.7%
O=C(Nc1ccc(O)c(-c2nc3ccccc3o2)c1)C1(c2ccccc2)CCCC1	1.2%	-9.3	14.7µM*	0.0%	29.5%
O=C(NCC1CCCO1)c1cccc(NC(=O)c2ccco2)c1 (centres undefined)	5.4%	61.0	24.1%	-8.3%	/
COc1ccc(S(=O)(=O)Nc2cccc(-c3ccc(N4CCCCCC4)nn3)c2)cc1F	/	17.7	/	2.1%	/
Cc1cc2oc3c(c(=O)c2cc1C)C(c1cccc(Br)c1)N(Cc1ccco1)C3=O (centres undefined)	1.9%	-17.7	?	-19.4%	?
COc1cc(/C=C/c2nc(C#N)c(NCCc3ccccc3)o2)cc(OC)c1OC	/	75.4	/	-10.1%	/
Cn1nc(C(=O)NC2CCCC2)c2ccccc2c1=O	/	50.0	9.4%	-0.8%	2.7%
COc1ccc(N(C(=O)c2ccco2)C(C(=O)NC2CCCC2)c2ccncc2)cc1 (centres undefined)	/	-0.9	4.7%	-0.3%	10.4%
C/C(=N\NC(=O)c1cc(C(C)(C)C)[nH]n1)C12CC3CC(CC(C3)C1)C2	1.7%	-11.8	2.62µM*	21.1%	51.4%
COc1cc(Cl)c(NS(=O)(=O)c2ccc(-c3cnc(C4CC4)o3)cc2)c(OC)c1	/	-76.0*	/	-1.1%	/
Cn1cc(-c2nc3cnc(OCc4ccccc4)nc3n(CCC#N)c2=O)c2ccccc21	11.4%	/	/	/	/
CC(C)CNC(=O)c1ccccc1Oc1ccccc1	3.3%	-36.2	/	8.3%	14.7µM*
CCOC(=O)c1ccc2c(c1)N(CC)C(=O)c1ccccc1S2	-10.3%	/	2.1%[0.00184 µM]	-1.6%	-0.5%
C[C@H](CO)N1C[C@H](C)[C@@H](CN(C)S(=O)(=O)c2ccccc2)Oc2c(NC(=O)Nc3ccc4c(c3)OCO4)cccc2C1=O	/	-15.1	/	/	/
O=C(NCC(c1ccco1)N1CCCCC1)c1cccc(S(=O)(=O)Nc2ccc(F)cc2)c1 (centres undefined)	/	-11.5	10.4µM*	-12.9%	?
O=C(CNS(=O)(=O)c1ccc(F)cc1)N1CCCC1	/	-28.5	/	/	/
Cc1cccc(OCCN2C(=O)C(=O)c3cc(C)ccc32)c1	-11.1%	-88.9*	11.0%	-0.6%[57.1 µM]	?
Cc1c(C)c2ccc(OCC(=O)N[C@@H](Cc3ccccc3)C(=O)O)cc2oc1=O	17.8%	-76.8*	22.2%	27.2%	26.8%
O=C1NC(=O)C(CCc2ccncc2)(Cc2cccc(Cl)c2Cl)C(=O)N1c1ccc(Br)cc1 (centres undefined)	13.2%	-25.9	?	-1.3%	5.22µM*
Cc1cc2nc3c(=O)[nH]c(=O)nc-3n(CC(O)C(O)C(O)CO)c2cc1C (centres undefined)	?	/	13.5µM*	/	7.57µM*
COc1ccc(-c2nc(CS(=O)(=O)CC(=O)Nc3ccc(Cl)cc3)c(C)o2)cc1	4.9%	50.3	32.0%	35.5µM*	-28.9%
SMILES	FBPA Giardia inh	HCMV antiviral	Pf growth 48h	Sm TGR block	Pf growth 96h
Fc1cc(F)c2ncc3c(-c4ccccc4)nn(-c4cccc(Cl)c4)c3c2c1	/	14.4	/	2.9%	/
COc1ccc2nc(N=Nc3ccc(N(C)C)cc3)sc2c1	0.9%	25.4	4.6%	-1.0%	335.9%
COC(=O)c1ccccc1NC(=O)C1CC(=O)N(c2ccc(C)c(C)c2)C1 (centres undefined)	-3.2%	-6.0	/	5.3%	4.15µM*
COc1ccccc1C=CC(=O)C=Cc1ccccc1OC	/	-99.9*	/	/	/
Cc1ccc(CN(CC(O)COc2cccc3[nH]cc(C)c23)C(C)(C)C)cc1 (centres undefined)	-13.6%	?	10.4µM*	-3.7%	10.4µM*
CCN(CC)S(=O)(=O)c1ccc(N2CCCCC2)c(NC(=O)C2CCN(C(=O)c3ccc(F)cc3)CC2)c1	/	-12.2	11.7µM*	-4.0%	9.28µM*
COc1ccc(-c2cc(C(C)=O)c(C)n2CCC(=O)NCc2ccccc2OC)cc1	/	?	/	1.5%	/
O=C(O/N=C(\c1ccccc1)c1ccccn1)c1cccc2ccccc12	-4.4%	-16.2	16.5%	1.5%	9.28µM*
CCOCCn1c(CN2CCN(c3ccc(F)cc3)CC2)nc2c1c(=O)n(C)c(=O)n2C	2.2%	?	/	0.0%[11.4 µM]	7.38µM*
CCc1cc(C(=O)N2CCN(S(=O)(=O)c3cc(C)ccc3C)CC2)sc1C	/	3.5	13.1µM*	-13.1%	?
CCCCNC(=O)CSc1nc2cc3c(cc2c(=O)n1Cc1ccco1)OCO3	5.1%	-60.5*	-11.3%	-15.4%	-2.7%
c1cncc(N=c2scc(-c3cccc4ccccc34)n2CCCn2ccnc2)c1	-16.3%	?	9.28µM*	-9.4%	9.28µM*
Cc1cc(C)cc(NC(=O)CSc2oc(-c3cccs3)nc2S(=O)(=O)c2ccc(Br)cc2)c1	/	8.1	/	-11.1%	/
O=C1CN(C(=O)CNC(=O)c2ccc(Cl)cc2Cl)CCN1	-7.7%	-3.1	11.9%	-1.3%	33.0%
CN(CC(=O)Nc1cccc(Cl)c1)C1=NS(=O)(=O)c2ccccc21	/	-0.7	/	/	/
CC1=C(c2ccc(C)cc2)S(=O)(=O)N=C1N1CCN(c2ccccc2)CC1	/	?	/	-1.0%	/
CS(=O)(=O)c1ccccc1-c1nnc(NC(=O)Cc2ccccc2)o1	/	-15.7	0.5%	-0.7%	?
COC(=O)CN1C(C(=O)c2ccccc2)=C(OC(=O)c2ccc(F)cc2)c2ccccc2S1(=O)=O	/	-10.8	/	-12.7%	/
Cc1ccc(C2CC(=O)NC(SCC(N)=O)=C2C#N)s1 (centres undefined)	-9.1%	-24.6	-3.3%	-0.6%	-0.2%
Cn1nnnc1Sc1ncnc2scc(-c3ccc(Cl)cc3)c12	/	-98.1*	6.57µM*	-24.0%	3.7µM*
CCC(Sc1nc2ccncc2[nH]1)C(=O)Nc1cc(Cl)ccc1C (centres undefined)	?	-24.7	-6.2%	2.0%	?
O=C(N/C=N/OCc1ccc(Cl)cc1Cl)NOCc1c(Cl)cccc1Cl	-7.0%	-31.7	?	0.0%	?
COc1ccc(CNC(=O)c2ccccc2[N+](=O)[O-])cc1	0.4%	-108.2*	64.1%	8.4%	160.5%
COc1ccc(-n2c(=O)c(-c3cc(F)cc(F)c3)nc3cnc(N(C)C)nc32)cc1	4.4%	/	/	/	/
CC(=O)Nc1cccc(NC(=O)CCn2c(=O)sc3ccccc32)c1	4.4%	23.6	25.0%	-4.4%	75.9%
[Cl][In]([Cl])[Cl]	/	/	7.57µM*	/	6.75µM*

Assay outcomes as filed in PubChem BioAssay.
